# Screening results from PubChem.
# Rows were chosen to be rich in hits. Some 17% of all compounds tested hit in one or more screens of this group.
# TGFb inhibitor = TGF-b pathway inhibition. HepG2 CAGA-GFP TGF-b/SMAD3 reporter, GFP fluorescence, 18 h; TGF-beta stimulated, 500 pg/mL final. actives 1.2% (n = 410,000). AID 588855. Potency, µM (titrated, usually from 46.1 µM), without a hit: at the top dose activity, negative = inhibition, most hits filed as inhibitors; also: % is scaled to controls: 0 for no effect and ±100 for the full control effect; nearly all actives have a fitted effect of over 65% in size
#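 HEPG2 CAGA-GFP reporter cells (1000/well, DMEM with 1% FBS) received compounds, then recombinant TGF-beta at 500 pg/mL final for 18 hours at 37 degrees C. Per-cell GFP summed per well was normalised to unstimulated and stimulated DMSO controls before curve fitting.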
# S2 tox = viability counter-screen for ATXN expression inhibitors. AID 651635. S2 cells (HEK-293 line with an ATXN2-luciferase reporter) viability, CellTiter-Fluor protease fluorescence, 24 h. actives 0.49% (n = 400,000). Potency, µM (titrated, usually from 56.7 µM), hits mostly cytotoxic; also: nearly all actives have a fitted effect of over 40% in size
# HepG2 viability = counter-screen for TGF-b inhibitors: cytotoxicity in HepG2 cells; HepG2 CAGA-GFP viability, ATP luminescence, 18 h; Potency, µM (highest dose often 46.1 µM), for inactives: at the top dose activity change, negative = cytotoxicity, usual class: cytotoxic; actives 0.76% (n = 410,000); AID 588856
#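 CellTiter-Glo luminescence gave cytotoxicity after 18 hours at 37 degrees C. The cells were HepG2 CAGA-GFP in 1% FBS DMEM, stimulated with 500 pg/mL TGF-beta after compound addition. %Activity was normalised to no-cell wells (complete cell-killing) and DMSO (no toxicity), and curves were fitted and classified.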
# ATXN2 expr inh = ATXN2 expression inhibition; Potency, µM (titrated, usually from 57 µM), inactives show at the top dose activity change, negative = inhibition, hits mostly inhibitors; HEK-293 ATXN2-luciferase reporter, luminescence, 24 h; actives 0.72% (n = 360,000); also: % is scaled to controls: 0 for no effect and ±100 for the full control effect; nearly all actives have a fitted effect of over 55% in size
#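 qHTS (up to 57 uM final) was run with 24 h compound exposure of reporter cells at 37 °C. Each well was multiplexed: SteadyGlo luminescence measured ATXN2-luciferase expression after a fluorogenic Gly-Phe-AFC viability readout (25 uM final).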
# DT40 TDP1 no CPT = qHTS for Inhibitors of human tyrosyl-DNA phosphodiesterase 1 (TDP1): qHTS in cells in absence of CPT. DT40 Tdp1-/- hTDP1 cells, no CPT, ATP luminescence, 48 h. Potency, µM (top dose mostly 46.2 µM), inactives show at the top dose activity change, negative = growth inhibition, hits mostly inhibitors. actives 15% (n = 420,000). AID 686978, 2013; also: % is scaled to controls: 0 for no effect and ±100 for the full control effect; nearly all actives have a fitted effect of over 55% in size
#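 Compound effects on proliferation are scored in DT40 Tdp1-/-;hTDP1 cells in the absence of CPT. ATP levels (CellTiter-Glo luminescence) are recorded after a ≥48 hr, 37 °C incubation.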
# DT40 TDP1 CPT = DT40-hTDP1 cell growth loss with CPT; chicken DT40 Tdp1-/-;hTDP1 cells + 20 nM CPT, ATP luminescence, 48 h; AID 686979; Potency, µM (highest dose often 46.2 µM), for inactives: at the top dose activity change, negative = growth inhibition, hits mostly inhibitors; actives 12% (n = 420,000); also: % is scaled to controls: 0 for no effect and ±100 for the full control effect; nearly all actives have a fitted effect of over 55% in size
#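 Cell growth measured by CellTiter-Glo luminescence after a minimum 48 h, 37 C compound exposure with 20 nM CPT in Tdp1-knockout DT40 cells stably expressing hTDP1, seeded 400/well; qHTS titration format.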
# The depositor's hits bear a star; i = inactive; ? = inconclusive; . = not tested or not shown. Calls follow the shape of the dose curve; as a rule, active = well fitted curve in the direction sought with a large enough effect; inconclusive = small, poorly fitted or top-dose-only effect, or another doubt; inactive = no such curve, though single readings can be large; an effect the other way counts as inactive or inconclusive. Potency is read from the fitted curve at half-maximal effect.
SMILES,TGFb inhibitor,S2 tox,HepG2 viability,ATXN2 expr inh,DT40 TDP1 no CPT,DT40 TDP1 CPT
COc1cc(OC)cc(C2=Cc3ccccc3C(CC(C)=O)N2c2ccc(C#CCCO)cc2)c1 (stereo unspecified),.,?,.,?,?,21µM*
Cc1cc(-c2ccc(C)c(S(=O)(=O)NCCc3ccc(S(N)(=O)=O)cc3)c2)on1,-30%,i,-39%,.,?,?
Cn1ccnc1SCC(=O)N(C1CCCCC1)C1CCCCC1,-11%,i,-1%,0%,15µM*,?
CCCCNC(=O)C[C@@H]1C[C@@]2(C(=O)OC)CCCCC=C2N(Cc2ccc(Cl)cc2Cl)C1=O,.,32µM*,.,?,16µM*,?
CCN1/C(=C/C=C/c2sc3ccccc3[n+]2CC)Sc2ccccc21,?,11µM*,-32%,7.1µM*,0.15µM*,0.18µM*
COCc1ccc([C@@H]2C[C@H]3CN(Cc4ccccc4C)C(=O)[C@]34CCCN24)o1,?,i,-10%,.,-3%,6%
O=C(CSc1nnc(-c2ccc(Cl)s2)o1)N1CCCc2ccccc21,11%,i,-1%,-4%,16µM*,?
Cc1ccccc1-c1ocnc1C(=O)Nc1ccccc1NC(=O)c1ccccn1,11µM*,?,-77%,-37%,?,?
O=C(CNc1ccc(F)cc1)N/N=C/c1c(O)ccc2ccccc12,?,?,-37%,4.5µM*,9.2µM*,10µM*
CCn1c(SCC(=O)c2cc(C)ccc2C)nc2cc(S(=O)(=O)N3CCOCC3)ccc21,-20%,i,-15%,-12%,18µM*,?
CCOc1[nH]n(-c2ccccc2)c(=O)c1C=Nc1ccccc1,3%,i,7%,.,5.8µM*,6.5µM*
O=C(CSc1nnc(-c2ccccc2)c(-c2ccccc2)n1)NCC1CCCO1 (stereo unspecified),0%,i,2%,-28%,?,-6%
O=C(C1=COCCO1)N1CCN(S(=O)(=O)c2cccc(Br)c2)CC1,2%,i,-16%,-4%,2%,-21%
Cc1ccc(-c2n[nH]c3c2C(c2ccccc2)N(c2ccc(C(=O)O)cc2)C3=O)cc1 (stereo unspecified),4%,i,6%,8%,19%,10%
CC(=O)c1c(NC(=O)c2ccccc2)[nH]c(-c2ccccc2)nc1=S,17%,i,0%,-3%,23µM*,?
CN(Cc1ccccc1)C(=O)c1cc(-c2cccc(Cl)c2)on1,?,i,-32%,12%,?,23µM*
Cc1cc(C(=O)OCC(=O)Nc2cc(S(=O)(=O)N3CCOCC3)ccc2Cl)c(C)o1,2%,i,-15%,7%,-24%,-5%
O=C(Nc1cccc(S(=O)(=O)N2CCCC2)c1)c1ccc2c(=O)n3c(nc2c1)CCCCC3,?,i,-30%,?,16µM*,15µM*
CCOc1ccc(NCc2cccn2-c2nnc(N3CCC(C(=O)NCCCN4CCCCC4CC)CC3)s2)cc1 (stereo unspecified),-20%,.,14µM*,.,?,?
N#CC1(c2ccccc2)CCN(S(=O)(=O)c2ccc(OC(F)(F)F)cc2)CC1,-18%,i,-27%,-31%,15µM*,-22%
NS(=O)(=O)c1ccc(CCNC(=O)CCCOc2ccccc2)cc1,-8%,i,-6%,2%,?,-14%
Cc1ccc(/C=C/C(=O)Nc2cccc(S(=O)(=O)N3CCOCC3)c2)o1,0%,i,-6%,5%,?,23µM*
O=C(NNC(=O)c1ccncc1)Nc1cc(Cl)ccc1Cl,-2%,?,-5%,17%,-13%,9%
CCCCNC(=O)C1(C)CCCCN1C(=O)c1ccc2sccc2c1 (stereo unspecified),-13%,i,3%,2%,16µM*,?
Cc1ccc(C)c(N(CC(=O)NC2CCCCC2)C(=O)c2csnn2)c1,-2%,i,17%,1%,-21%,5%
SMILES,TGFb inhibitor,S2 tox,HepG2 viability,ATXN2 expr inh,DT40 TDP1 no CPT,DT40 TDP1 CPT
Cc1ccc(C(=O)N2CCN(c3ccc(F)cc3)CC2)cc1NC(=O)c1nsc2ccccc12,?,i,4%,8%,21µM*,16µM*
Cc1ccc(C)c(NC(=O)CN2C(=O)c3cccnc3Oc3ccc(C)cc32)c1,-15%,.,20%,.,?,?
CC(C)n1c(=O)c2ccccc2n1Cc1cn(Cc2ccccc2)nn1,0%,i,-32%,1%,-8%,-22%
Cc1nn(-c2ccccc2)c(C)c1NC(=O)COc1ccc2ccccc2c1,?,i,-10%,-25%,18µM*,16µM*
Cc1cccc(OCC(=O)Nc2ccc3c(c2)nc(CCN2CCN(c4ccccn4)CC2)n3C)c1,-29%,?,-9%,14µM*,18µM*,23µM*
COc1ccc(S(=O)(=O)N2c3ccc(Cl)cc3[C@@](O)(c3ccccc3Cl)[C@H]2C(=O)N2CCC[C@@H]2C(N)=O)cc1OC,.,i,.,7%,?,?
CCOc1ccc(S(=O)(=O)N2CCOCC2)cc1NC(=O)CN1C(=O)NC(C)(C2CC2)C1=O (stereo unspecified),-2%,?,13%,.,2%,-3%
OCCC1CN(Cc2cnc(-c3ccccc3)s2)CCN1Cc1ccccc1 (stereo unspecified),-6%,i,-12%,-37%,?,0%
Cc1ccc(NC(=O)C(=O)NCC(c2cccnc2)N2CCN(Cc3ccccc3)CC2)cc1 (stereo unspecified),-13%,i,9%,4%,18µM*,23µM*
CCc1ccc2[nH]c(=O)c(CN(Cc3ccc4c(c3)OCO4)C(=O)c3ccco3)cc2c1,?,?,-10%,-12%,?,23µM*
CCOC(=O)c1cccc(NC(=O)c2ncoc2-c2ccco2)c1,-9%,i,-26%,8%,-28%,-25%
COc1ccccc1NC(=O)Cn1c(=O)n(CCc2ccccc2)c(=O)c2c3c(sc21)CN(C(C)=O)CC3,?,i,-27%,-23%,16µM*,16µM*
Clc1nc2ccccc2cc1-c1nnn(-c2ccccc2Br)n1,2%,i,-3%,41%,?,?
